Results taken from PubChem BioAssay (NCATS).
Records with an inconclusive call do not appear. The source made the active and inactive calls. Unless noted, calls come from the whole dose curve; as a rule, active = well fitted curve in the direction sought with a large enough effect; inconclusive = small, poorly fitted or top-dose-only effect, or another doubt; inactive = no such curve, though single readings can be large; an effect the other way counts as inactive or inconclusive.

Columns and labels:
[1] = qHTS profiling of the MIPE4 collection as inhibitors of Plasmodium falciparum (3D7) proliferation (AID 743344; call rule not given here;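 note: scaled between DMSO vehicle wells and 0.29 µM artemisinin as full inhibition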); settings: P. falciparum 3D7 in erythrocytes, SYBR Green DNA fluorescence, 72 h; at 28.5 µM unless noted
In short: (§1)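 Erythrocytes infected with P. falciparum (0.3% parasitemia, 2.5% hematocrit) incubated with compounds 72 h at 37 C, 5% CO2. Lysis with saponin/Triton buffer containing SYBR Green I, overnight at room temperature in the dark; DNA fluorescence (485/535 nm) normalised to 0.29 uM artemisinin and DMSO.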

[2] = qHTS profiling of the MIPE4 collection as inhibitors of Plasmodium falciparum (DD2) proliferation (AID 743345; call rule not given here); settings: P. falciparum Dd2 in erythrocytes, SYBR Green DNA, 72 h; at 28.5 µM unless noted
In short: as §1

[3] = qHTS profiling of the MIPE4 collection as inhibitors of Plasmodium falciparum (DD2) proliferation (Rep 2) (AID 743346; call rule not given here); settings: P. falciparum Dd2 in erythrocytes, SYBR Green DNA, 72 h; at 28.5 µM unless noted
In short: as §1

[4] = High-throughput drug toxicity screening in the BPDCN cell line Gen2.2 (AID 1224824; call rule not given here;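 note: cells exposed to compounds for 48 h before reading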); settings: Gen2.2 BPDCN cells; at 45.8 µM (top of the series) unless noted
In short: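 Readout is ATP luminescence from Gen2.2 cells after two days of drug exposure in serum-containing medium at 37 °C. Values express percent activity, with vehicle defining full signal and 9.2 uM bortezomib defining zero.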

[5] = High-throughput drug toxicity screening in the BPDCN cell line Cal-1 (AID 1224825; call rule not given here); settings: Cal-1 BPDCN cell viability, qHTS; at 45.8 µM (top of the series) unless noted
In short: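 Exponentially growing Cal-1 cells, 500 per well in phenol red-free RPMI with 10% FBS, were exposed to compounds for 48 h at 37 °C, 5% CO2. Viability was read by CellTiter-Glo luminescence and normalised to DMSO (100%) and 9.2 uM bortezomib (0%).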

[6] = qHTS assay for measurement of the activity of small molecule inhibitors on Zika virus induced Caspase-3 activity in human iPSC derived neural progenitor cells (hNPCs) (AID 1224857); note: % of control where 0% means no effect; nearly all actives have a fitted effect of over 65% in size
In short: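 In medium with heparin 2 ug/ml and cyclopamine 2 uM, hNPCs (350 cells/well) received compound for one hour and then Zika virus at 2 FFU/cell; caspase activity was measured by Caspase-Glo 3/7 luminescence 6 h post-infection.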

[7] = qHTS assay for measurement of the activity of small molecule inhibitors on Zika virus induced Caspase-3 activity in human astrocytoma cells (AID 1224859);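 note: plate controls were ZIKV-infected untreated cells for no effect and uninfected cells for full effect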
In short: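 A cell-based luminescent caspase-3/7 assay used SNB-19 cells infected with ZIKV (2 FFU/cell) for 6 h following 1 h compound pretreatment.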

[8] = qHTS Screen of the MIPE 4.0 Collection Against Ewings Sarcoma (RDES) (AID 1259252); note: nearly all actives have a fitted effect of over 35% in size; note: potency is the fitted concentration of half-maximal effect
In short: (§2)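 Measured: ATP luminescence (CellTiter-Glo) 10 min after reagent addition, following 48 h drug treatment. Relative luciferase units converted to percent activity, with no-cell wells as full and DMSO wells as zero inhibition.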

[9] = qHTS Screen of the MIPE 4.0 Collection Against Ewings Sarcoma (TC71) (AID 1259253); note: nearly all actives have a fitted effect of over 40% in size; note: potency is the fitted concentration of half-maximal effect
In short: as §2

[10] = qHTS Screen of the MIPE 4.0 Collection Against Ewings Sarcoma (TC32) (AID 1259256); note: nearly all actives have a fitted effect of over 45% in size; note: potency is the fitted concentration of half-maximal effect
In short: as §2

[11] = qHTS profiling of the MIPE4 collection as inhibitors of Plasmodium falciparum (HB3) proliferation (AID 743347; call rule not given here;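 note: plate controls were DMSO vehicle wells for no effect and artemisinin wells for full effect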); settings: P. falciparum HB3 in erythrocytes, SYBR Green DNA, 72 h; at 28.5 µM unless noted
In short: as §1

[12] = qHTS profiling for inhibitors of Plasmodium falciparum (HB3) proliferation (AID 743324); settings: Plasmodium falciparum HB3 blood-stage proliferation; at 28.7 µM (top of the series) unless noted;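 note: 100% = DMSO vehicle wells and 0% = artemisinin-treated control wells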
In short: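 P. falciparum HB3 grown in erythrocytes (0.3% parasitemia, 2.5% hematocrit final) with compound for 72 h at 37 C, 5% CO2. Parasite DNA detected by SYBR Green after saponin/triton lysis overnight; normalized to 0.29 uM artemisinin and DMSO.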

[13] = Identifying Small Molecule Inhibitors of Pancreatic Cancer Stem Cells (A278, Adherent) (AID 1259361); note: nearly all actives have a fitted effect of over 35% in size
In short: (§3)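 After a 4 h attachment period, compounds were pinned into wells and cultures held 48 h under standard incubator conditions. Viability was then measured as CellTiter-Glo luminescence following 10 min at room temperature.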

[14] = qHTS Screen of the MIPE 4.0 Collection Against Ewings Sarcoma (EW8) (AID 1259255); note: potency is the fitted concentration of half-maximal effect; nearly all actives have a fitted effect of over 35% in size
In short: as §2

[15] = Identifying Small Molecule Inhibitors of Pancreatic Cancer Stem Cells (A2780, Spheroid) (AID 1259357); settings: Potency: A2780 spheroid viability;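 note: spheroids pre-formed over 14 days in stem cell medium on hydrogel; compound exposure lasted 48 h before the ATP luminescence read; 100% = DMSO treated cells and 0% = wells without cells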
In short: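 Spheroids grown 14 days in stem cell media on nonadherent hydrogel before screening; cells attached 4 h, then compound exposure 48 h at 37C, 5% CO2. CellTiter-Glo luminescence normalized to DMSO (no inhibition) and no-cell wells (full inhibition).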

[16] = Identifying Small Molecule Inhibitors of Pancreatic Cancer Stem Cells (SN12C, Adherent) (AID 1259358);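 note: cell survival measured after 48 h of compound exposure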
In short: as §3

SMILES | parasite growth, % of DMSO control [1] | parasite growth remaining, % of DMSO control (lower = more inhibition) [2] | parasite growth, % of control (lower = inhibition) [3] | cell viability, % of control (lower = more cytotoxic) [4] | viability (% of control) [5] | Potency [6] | Potency [7] | Potency [8] | Potency [9] | Potency [10] | growth, % of control [11] | remaining proliferation (% of control), lower = more inhibition [12] | IC50 (viability decrease) [13] | Potency [14] | Potency [15] | Potency [16]
O=C(NCCCCN1CCOCC1)c1cc2ccccc2o1 | 89% | 99.3% | 41.5% | 213% | 109% | inactive | inactive | inactive | inactive | inactive | – | – | – | – | – | –
CCOC(=O)N1CCN([N+]([O-])=NOc2cc(ON=[N+]([O-])N3CCN(C(=O)OCC)CC3)c([N+](=O)[O-])cc2[N+](=O)[O-])CC1 | 56.9% | 45.7% | 49.8% | 87.7% | 81.2% | inactive | inactive | inactive | inactive | 4.18 µM (active) | 48% | – | – | – | – | –
CCCCn1c(=O)n(Cc2ccccc2F)c(=O)c2[nH]c(Cc3ccc(NC(C)=O)cc3)nc21 | 115% | 85.9% | 43.7% | 50.4% | 86% | inactive | inactive | inactive | 20.9 µM (active) | inactive | 314% | 30.8% | 13.2 µM (active) | – | – | –
N#CC(c1ccnc(NCCc2cccnc2)n1)c1nc2ccccc2s1 (centres undefined) | 4.46% | 18.6% | 15.5% | 9.41% | 3.4% | inactive | inactive | 23.5 µM (active) | 16.6 µM (active) | – | 7.28% | – | – | 14.8 µM (active) | – | –
CCn1c(-c2nonc2N)nc2cncc(CNC3CCNCC3)c21 | 45.1% | 89.6% | 43.8% | 7.5% | 56.5% | inactive | inactive | 11.8 µM (active) | inactive | 14.8 µM (active) | 7.55% | – | – | – | – | –
Cn1c(=O)c(-c2c(Cl)cccc2Cl)cc2cnc(Nc3cccc(C(=O)O)c3)nc21 | 12.8% | 13.6% | 19.9% | 462% | 77.7% | inactive | inactive | 0.0662 µM (active) | inactive | inactive | 15.5% | – | – | – | – | –
NC(=O)c1noc([C@H](CCCC2CCCCC2)CC(=O)NO)n1 | 33.9% | 125% | 30.9% | 20% | 7.18% | inactive | inactive | 8.33 µM (active) | 26.4 µM (active) | – | 48.3% | – | – | 18.7 µM (active) | – | –
CC[C@]1(O)C[C@H]2CN(CCC3=c4ccccc4=N[C]3[C@@](C(=O)OC)(c3cc4c(cc3OC)N(C)[C@H]3[C@@](O)(C(N)=O)[C@H](O)[C@]5(CC)C=CCN6CC[C@]43[C@@H]65)C2)C1 | 18.7% | 14.1% | 35% | 14.7% | 14.9% | inactive | inactive | 0.0033 µM (active) | 0.0264 µM (active) | inactive | – | – | – | – | – | –
O=C1NC(=O)C(c2cnc3ccccn23)=C1c1cn2c3c(cccc13)CN(C(=O)N1CCOCC1)CC2 | 22.1% | 88% | 59.2% | 36.5% | 24.4% | inactive | inactive | 5.26 µM (active) | 23.5 µM (active) | 16.6 µM (active) | 54.5% | 10.8% | – | – | – | –
O=C(Nc1ncc(SCCN2CCCC2)s1)[C@]1(c2ccc(S(=O)(=O)C3CC3)cc2)C[C@@H]1C1CCCCC1 | 6.74% | 7.78% | – | 116% | 92.3% | inactive | inactive | 13.2 µM (active) | 23.5 µM (active) | – | 10.1% | – | – | 13.2 µM (active) | – | –
Cc1cc2c(cc1C1(c3ccc(C(=O)O)cn3)CC1)C(C)(C)CCC2(C)C | 58.3% | 95.5% | 77.6% | 529% | 121% | inactive | inactive | inactive | inactive | inactive | – | 94.8% | – | – | inactive | inactive
CC(C)Oc1cc(Nc2nc(N[C@@H](C)c3ccc(F)cn3)ncc2Cl)[nH]n1 | 9.44% | 10.8% | 23.2% | 93% | 15.5% | inactive | inactive | 16.6 µM (active) | 16.6 µM (active) | 16.6 µM (active) | – | 3.28% | 13.2 µM (active) | – | – | –
C=C[C@@H]1CN2CCC1C[C@@H]2C(O)c1ccnc2ccc(OC)cc12 (some centres undefined) | 8.37% | 9.53% | 12% | 130% | 86% | inactive | inactive | 3.72 µM (active) | 4.18 µM (active) | 1.18 µM (active) | 3.29% | 2.91% | – | – | – | –
OC1CCC(Nc2ncc3nc(Nc4c(F)cc(F)cc4F)n([C@@H]4CCOC4)c3n2)CC1 (some centres undefined) | 38.4% | 84.7% | – | 62.2% | 13.2% | inactive | inactive | 18.7 µM (active) | 10.5 µM (active) | – | 43.4% | – | – | 9.35 µM (active) | – | –
O=C(CCCN1CCN(c2ccc(F)cc2)CC1)NC1c2ccccc2CSc2ccccc21 (centres undefined) | 76% | 98.7% | 80.9% | 91.5% | 58.7% | inactive | inactive | 14.8 µM (active) | 16.6 µM (active) | 16.6 µM (active) | 57.9% | – | – | – | – | –
CCC[C@H](N[C@@H](C)C(=O)N1[C@@H]2CCCC[C@H]2C[C@H]1C(=O)O)C(=O)OCC | 69% | 77.5% | 41.1% | 64.1% | 104% | inactive | inactive | inactive | 14.8 µM (active) | inactive | 98.7% | – | – | – | – | –
